Shown are actives, neighbours in structure and some others; about 1.1% of the full set was active somewhere.
MT1-MMP txn act: activates MT1-MMP transcription; HT1080 MT1-MMP promoter luciferase reporter, luminescence, overnight; active compounds read high; 86,000 tested, 0.16% active; activation factor at 10 µM; AID 750;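 active = activation factor of at least 2 for MT1-MMP transcription at 10 µM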
HER2 expr 66K: Her2 kinase expression inhibition | HER2 level % of control, % at 10 µM | 65,000 tested, 0.69% active | SKBR-3 HER2 protein level, AlphaScreen, 18-24 h; active compounds read low;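 active = HER2 level under 5% of the carrier-only control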;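 also: 100% = DMSO carrier and 0% = 500 nM PU-H71 HSP90 inhibitor; lower value means stronger loss of Her2 protein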
TNAP act mid DEA: activators of human TNAP at intermediate phosphate acceptor | purified TNAP, CDP-star luminescence, 100 mM DEA, 30 min; active compounds read high; scale: 0 levamisole-inhibited, 1 vehicle-only enzyme | activation factor at 20 µM | 64,000 tested, under 10 active | AID 813 | P05186;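 active = activation factor of at least 2 at 20 µM, relative to controls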
Ec RNAP inh: Escherichia coli RNA polymerase inhibition; AID 559; 62,000 tested, 0.2% active; P0A8V2; inhibition, %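 (tested at 10 µM)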; E. coli RNA polymerase, fluorescence transcription assay; in the data active = inhibition above about 20%;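 also: 0% = enzyme without compound and 100% = no enzyme blank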
Hsp90 block: displaces geldanamycin probe from tumor Hsp90. P07900. NCI-N417 lysate Hsp90, Cy3B-geldanamycin FP displacement. inhibition, % at 30 µM. 64,000 tested, 0.35% active. AID 429;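 active = inhibition above 50%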;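 also: 0% = tracer plus lysate wells and 100% = tracer alone without lysate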
HePTP inhibitor: blocks human HePTP tyrosine phosphatase; P35236; recombinant HePTP phosphatase activity, OD absorbance; inhibition, % at 20 µM; 110,000 tested, 0.64% active; in the data active = inhibition above about 50%;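 also: plate controls were vehicle for no effect and reference inhibitor for full effect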
An asterisk follows results filed as active.

CC(=O)Oc1cccc2c1C(=O)c1c(OC(C)=O)cc(C(=O)O)cc1C2=O was read as MT1-MMP txn act 1, HER2 expr 66K 94, TNAP act mid DEA 0.7, Ec RNAP inh 13, Hsp90 block 102* and HePTP inhibitor 4.
For O=C1/C(=C\c2cc([N+](=O)[O-])cc(Br)c2O)SC(=S)N1c1cccc(Cl)c1 the results were HePTP inhibitor 101*.
Screening CCCCCn1c(SCC#N)nc2cc(C(=O)NC3CCCCC3)ccc2c1=O returned MT1-MMP txn act 1.3, HER2 expr 66K -20*, TNAP act mid DEA 1, Ec RNAP inh 0, Hsp90 block 4 and HePTP inhibitor 8.
`O=C(Oc1nsnc1N1CCOCC1)N1CCOCC1` gave MT1-MMP txn act 1.1, HER2 expr 66K 99, TNAP act mid DEA 0.9, Ec RNAP inh 31*, Hsp90 block -1 and HePTP inhibitor 4.
Screening C=C(C)Cn1c(-c2ccc(OC)cc2)nc2ccccc21 returned MT1-MMP txn act 1, HER2 expr 66K -20*, TNAP act mid DEA 0.9, Hsp90 block -2 and HePTP inhibitor 4.
For Cc1ccc(S(=O)(=O)Nc2ccc(NS(=O)(=O)c3ccc(C)cc3C)cc2)c(C)c1 the results were HePTP inhibitor 6.
Screening O=C(Nc1ccc(Cl)cc1)c1ccccc1C(=O)c1ccc(Cl)cc1 returned HePTP inhibitor -8.
`C=CCn1c(=O)c2ccccc2n2c(SCC(=O)c3ccccc3)nnc12` gave MT1-MMP txn act 1.1, HER2 expr 66K 81, TNAP act mid DEA 0.9, Ec RNAP inh 2, Hsp90 block -4 and HePTP inhibitor 4.
O=C(CC1S/C(=N\N=C\c2ccco2)NC1=O)Nc1ccc(C(=O)O)cc1 (stereo unspecified) was read as HePTP inhibitor 101*.
For O=S(=O)(CCN1CCN(C(c2ccccc2)c2ccccc2)CC1)C(F)(F)F the results were MT1-MMP txn act 1.2, HER2 expr 66K -2.0*, TNAP act mid DEA 0.9, Ec RNAP inh 3, Hsp90 block -3 and HePTP inhibitor 6.
Screening O=C(NCCN1CCOCC1)c1ccccc1Br returned HePTP inhibitor 2.
Screening O=C1c2cccc3c([N+](=O)[O-])ccc(c23)C(=O)N1c1ccc(O)cc1 returned HePTP inhibitor 6.
For COC(=O)c1ccc(COc2cc(C)cc3oc(=O)cc(-c4ccccc4)c23)cc1 the results were HePTP inhibitor 8.
`CCCN(CCC)CCCNC(=O)c1cc2c(=O)n(C)c3ccccc3c2n1C` gave MT1-MMP txn act 1.1, HER2 expr 66K 87, TNAP act mid DEA 0.9, Ec RNAP inh 50*, Hsp90 block -2 and HePTP inhibitor 3.
For COc1cc2c(cc1NC(=O)c1ccc(OC)c([N+](=O)[O-])c1)oc1ccccc12 the results were HePTP inhibitor 50.
Screening CCOc1ccc(NCC(=O)Nc2ccc(C)cc2C)cc1 returned MT1-MMP txn act 1, HER2 expr 66K 57, TNAP act mid DEA 0.9, Ec RNAP inh 11, Hsp90 block 52* and HePTP inhibitor 7.
For CCc1cc(-c2[nH]ncc2-c2ccc3c(c2)OCO3)c(O)cc1O the results were MT1-MMP txn act 0.7, HER2 expr 66K -1.1*, TNAP act mid DEA 1.2, Ec RNAP inh -14, Hsp90 block 96* and HePTP inhibitor -6.
Screening O=C(/C=C/c1ccco1)Nc1ccc(O)cc1C(=O)O returned HePTP inhibitor 98*.
Screening Cc1ccccc1NCC(=O)N/N=C\c1c(O)ccc2ccccc12 returned HePTP inhibitor 5.
Cc1nn2cc(-c3ccccc3)nc2[nH]c1=O was read as MT1-MMP txn act 1.1.
`CNc1ccc2c(O)cc(S(=O)(=O)O)cc2c1` gave HePTP inhibitor 54*.
For Cc1ccc(Nc2nc3c(c(=O)[nH]2)CCCC3)cc1 the results were MT1-MMP txn act 1.8.
For COc1ccc(NC(=O)CN(c2cccc([N+](=O)[O-])c2)S(=O)(=O)c2ccccc2)cc1OC the results were HePTP inhibitor 5.
`O=S(=O)(c1ccccc1)N(Cc1ccc(F)cc1)c1ccccc1` gave HePTP inhibitor -6.

Source: PubChem BioAssay (several laboratories)
